From the supplement of paper PMC6555819

test system: PPARg:RXRa 30nM:10nM, anti-RXR (NR concentration 30 nM, RXRa partner concentration 10 nM); experiment: PBM binding z-score (relative to random genomic background probes); higher = stronger binding; sequences stand for … in GC…GCGATTGACAGCGTAGAATGAAGG
In short: (§1)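 Binding z-scores take random background probes as their reference. They come from custom Agilent 4×180K protein-binding microarrays incubated 1 h with ligand-free nuclear receptor dimers, with antibodies against each partner (one per run) detecting binding. Scanned fluorescence was regression-normalized.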

Question: For TCTTGTAGATCAAGCAGGCTAAGAAAGCCTGAGT, which PBM binding z-score is on record?
Answer: 2.4

Question: How did the PBM binding z-score turn out when ACTAGCAGACCAAGGGTCACTCAAGATTAGTCCG was run?
Answer: 3.15

Question: How did the PBM binding z-score turn out when GCGACTGGGGCAAAGCCGGTTACCATAAGGTTGG was run?
Answer: -0.849

Question: How did the PBM binding z-score turn out when ATATGTAGGGTATCGGGTCATTCAGTTTGCGCAT was run?
Answer: 2.42

Question: How did the PBM binding z-score turn out when CGTCCAAGGTTATAGGAGGTCAGTGAAGACAGAT was run?
Answer: 0.207

Question: With ACTATTAGTTGAGACGAAGGCAACCGATAGGTTG as the sequence, how does the PBM binding z-score read?
Answer: -0.441

Question: How did the PBM binding z-score turn out when CCGACTGGGGCAGAAGGTTACCATAAGCCAGCCC was run?
Answer: 0.815

Question: How did the PBM binding z-score turn out when TCATATAGCTAAACAGGTGAAAGTCCGTAAGTTA was run?
Answer: 2.64

Question: For CGAACTAGGTCGGAACAGGACAGTGAAGGATGAT, which PBM binding z-score is on record?
Answer: 0.0935

Question: With TAGCCTAGGTCATTGGGCCAGTATCGTACGCATC as the sequence, how does the PBM binding z-score read?
Answer: 0.601

Question: For TCTCGGAGGACACGAAGGGCAGAGCTTTCCAGAG, which PBM binding z-score is on record?
Answer: 1.78

Question: How did the PBM binding z-score turn out when TCTGCTAGGTCAGTTGGTCAGTTAACGAGCTGCC was run?
Answer: 0.985

Question: With ACTAGCAGGCCAAGGGTCACTTAAGATTAGTCCG as the sequence, how does the PBM binding z-score read?
Answer: 5.78

Question: CCTCGGGGGACAGAAGGTCAGAGCTGTCCGCTTT was tested. Which PBM binding z-score did it give?
Answer: 0.439

Question: How did the PBM binding z-score turn out when GCTCGGATGACAAGGTCAGAGCTTTGTCCGTAGA was run?
Answer: -0.707

Question: CCTACTGGGCCACCAGGTCATTGATATCAACGTT was tested. Which PBM binding z-score did it give?
Answer: 1.41

Question: With TGAATGAGGTTAAAGAACAGGGAACGTGGCGTCG as the sequence, how does the PBM binding z-score read?
Answer: 1.51

Question: How did the PBM binding z-score turn out when GCGACTGGGGCATCAGCAGGTTACGATAACTTAA was run?
Answer: -0.247

Question: For TAGCCTAGGTCATTCAGGAGCCAGTATAGAAAGC, which PBM binding z-score is on record?
Answer: 0.638

Question: How did the PBM binding z-score turn out when ACTGACAGGTGAGTGAAGGTAACTCAGCTGGACG was run?
Answer: -0.305

Question: Which PBM binding z-score does the source give for AATACAGGGTCATCGTAGGCCAGAGGACGCACAG here?
Answer: 3.12

Question: For CGAACTGGGTCATTGACAGGACAGTGAATAGTAA, which PBM binding z-score is on record?
Answer: 2.72

Question: With GCTTACGAGTCAAAGGTTATAGCATGAATAGAAT as the sequence, how does the PBM binding z-score read?
Answer: 4.17

Question: How did the PBM binding z-score turn out when CCTAGTTGGTCCGGAGGTCACACACCGGATATGA was run?
Answer: 1.51

Question: TAGCCTAGGTCATGCAGGCCAGTATAGTGTCGGC was tested. Which PBM binding z-score did it give?
Answer: 0.209

Question: For TAGCATAGGTCATGGGCCAGTATACCACGCGAAC, which PBM binding z-score is on record?
Answer: 2.04

Question: Which PBM binding z-score does the source give for TCATACAGGTAAAAGGTGAAAGTCGGTGTGGTAA here?
Answer: 5.73

Question: With TCAAGCAGGCCAGAGGGTCACTCAAGAGGTACGG as the sequence, how does the PBM binding z-score read?
Answer: 2.51

Question: How did the PBM binding z-score turn out when CTACCAAGGTGAACAAGGTCGTCGATTACTATTC was run?
Answer: 0.0715

Question: TCTGCTAGGTCAACGAGGGTCAGCTAATCTGCTA was tested. Which PBM binding z-score did it give?
Answer: 2.12

Question: TCTTGTGGATCAGCAGGTTAAGAAAGCTGGCCAA was tested. Which PBM binding z-score did it give?
Answer: 2.47

Question: Which PBM binding z-score does the source give for CCTACTGGACCATTCAGAGGTCATTGATCATATG here?
Answer: 0.466

Question: For ATCGAAAGATCGACGAGGTGAGTATACACCGTTT, which PBM binding z-score is on record?
Answer: 0.289

Question: CCAGACAGGTGAGAAGGTAAGTCAGCCTCGATTA was tested. Which PBM binding z-score did it give?
Answer: -0.405

Question: Which PBM binding z-score does the source give for GTGACTGGGGCAAAGCAGGTTACCATAAGGTTGG here?
Answer: 0.397

Question: Which PBM binding z-score does the source give for GCTAGCAGGCCATTTGGGTCACTGAATGACGGGC here?
Answer: -0.489

Question: TCATATAGGTAAATGCTAGGTAAAAGTCCGATCT was tested. Which PBM binding z-score did it give?
Answer: 3.89

Question: ACAGACAGGTGATGAAGGGAACTCAGGCTATCAT was tested. Which PBM binding z-score did it give?
Answer: 0.0362

Question: For GCTAGTTGGTCAGTAAAAGGTCACACCCCGGTCG, which PBM binding z-score is on record?
Answer: 2.14

Question: With ACTATTTGTTGACTTAGGGCAACCGATACGACGC as the sequence, how does the PBM binding z-score read?
Answer: 0.434

test system: PPARg:RXRa 90nM:30nM, anti-RXR (NR concentration 90 nM, RXRa partner concentration 30 nM); experiment: as above
In short: as §1

Question: TCTTGTAGATCAAGCAGGCTAAGAAAGCCTGAGT was tested. Which PBM binding z-score did it give?
Answer: 1.59

Question: Which PBM binding z-score does the source give for ACTAGCAGACCAAGGGTCACTCAAGATTAGTCCG here?
Answer: 5.96

Question: For GCGACTGGGGCAAAGCCGGTTACCATAAGGTTGG, which PBM binding z-score is on record?
Answer: -0.0511

Question: ATATGTAGGGTATCGGGTCATTCAGTTTGCGCAT was tested. Which PBM binding z-score did it give?
Answer: 4.32

Question: Which PBM binding z-score does the source give for CGTCCAAGGTTATAGGAGGTCAGTGAAGACAGAT here?
Answer: 0.943

Question: Which PBM binding z-score does the source give for ACTATTAGTTGAGACGAAGGCAACCGATAGGTTG here?
Answer: -0.372

Question: How did the PBM binding z-score turn out when CCGACTGGGGCAGAAGGTTACCATAAGCCAGCCC was run?
Answer: 2.15

Question: Which PBM binding z-score does the source give for TCATATAGCTAAACAGGTGAAAGTCCGTAAGTTA here?
Answer: 2.23

Question: With CGAACTAGGTCGGAACAGGACAGTGAAGGATGAT as the sequence, how does the PBM binding z-score read?
Answer: 0.234

Question: With TAGCCTAGGTCATTGGGCCAGTATCGTACGCATC as the sequence, how does the PBM binding z-score read?
Answer: 2.34

Question: Which PBM binding z-score does the source give for TCTCGGAGGACACGAAGGGCAGAGCTTTCCAGAG here?
Answer: 1.13

Question: For TCTGCTAGGTCAGTTGGTCAGTTAACGAGCTGCC, which PBM binding z-score is on record?
Answer: 1.08

Question: ACTAGCAGGCCAAGGGTCACTTAAGATTAGTCCG was tested. Which PBM binding z-score did it give?
Answer: 8.65

Question: Which PBM binding z-score does the source give for CCTCGGGGGACAGAAGGTCAGAGCTGTCCGCTTT here?
Answer: 1.51

Question: GCTCGGATGACAAGGTCAGAGCTTTGTCCGTAGA was tested. Which PBM binding z-score did it give?
Answer: -0.161

Question: CCTACTGGGCCACCAGGTCATTGATATCAACGTT was tested. Which PBM binding z-score did it give?
Answer: 3.26

Question: TGAATGAGGTTAAAGAACAGGGAACGTGGCGTCG was tested. Which PBM binding z-score did it give?
Answer: 3.04

Question: For GCGACTGGGGCATCAGCAGGTTACGATAACTTAA, which PBM binding z-score is on record?
Answer: 0.263

Question: With TAGCCTAGGTCATTCAGGAGCCAGTATAGAAAGC as the sequence, how does the PBM binding z-score read?
Answer: 1.63

Question: How did the PBM binding z-score turn out when ACTGACAGGTGAGTGAAGGTAACTCAGCTGGACG was run?
Answer: -0.0738

Question: AATACAGGGTCATCGTAGGCCAGAGGACGCACAG was tested. Which PBM binding z-score did it give?
Answer: 4.94

Question: For CGAACTGGGTCATTGACAGGACAGTGAATAGTAA, which PBM binding z-score is on record?
Answer: 5.44

Question: GCTTACGAGTCAAAGGTTATAGCATGAATAGAAT was tested. Which PBM binding z-score did it give?
Answer: 6.28

Question: Which PBM binding z-score does the source give for CCTAGTTGGTCCGGAGGTCACACACCGGATATGA here?
Answer: 3.05

Question: Which PBM binding z-score does the source give for TAGCCTAGGTCATGCAGGCCAGTATAGTGTCGGC here?
Answer: 1.34

Question: TAGCATAGGTCATGGGCCAGTATACCACGCGAAC was tested. Which PBM binding z-score did it give?
Answer: 4.24

Question: How did the PBM binding z-score turn out when TCATACAGGTAAAAGGTGAAAGTCGGTGTGGTAA was run?
Answer: 7.08

Question: With TCAAGCAGGCCAGAGGGTCACTCAAGAGGTACGG as the sequence, how does the PBM binding z-score read?
Answer: 2.67

Question: Which PBM binding z-score does the source give for CTACCAAGGTGAACAAGGTCGTCGATTACTATTC here?
Answer: 0.943

Question: Which PBM binding z-score does the source give for TCTGCTAGGTCAACGAGGGTCAGCTAATCTGCTA here?
Answer: 3.02

Question: TCTTGTGGATCAGCAGGTTAAGAAAGCTGGCCAA was tested. Which PBM binding z-score did it give?
Answer: 1.83

Question: How did the PBM binding z-score turn out when CCTACTGGACCATTCAGAGGTCATTGATCATATG was run?
Answer: 1.38

Question: Which PBM binding z-score does the source give for ATCGAAAGATCGACGAGGTGAGTATACACCGTTT here?
Answer: 0.00942

Question: Which PBM binding z-score does the source give for CCAGACAGGTGAGAAGGTAAGTCAGCCTCGATTA here?
Answer: -0.0734

Question: Which PBM binding z-score does the source give for GTGACTGGGGCAAAGCAGGTTACCATAAGGTTGG here?
Answer: 1.36

Question: How did the PBM binding z-score turn out when GCTAGCAGGCCATTTGGGTCACTGAATGACGGGC was run?
Answer: -0.116

Question: TCATATAGGTAAATGCTAGGTAAAAGTCCGATCT was tested. Which PBM binding z-score did it give?
Answer: 2.93

Question: Which PBM binding z-score does the source give for ACAGACAGGTGATGAAGGGAACTCAGGCTATCAT here?
Answer: -0.027

Question: Which PBM binding z-score does the source give for GCTAGTTGGTCAGTAAAAGGTCACACCCCGGTCG here?
Answer: 3.78

Question: With ACTATTTGTTGACTTAGGGCAACCGATACGACGC as the sequence, how does the PBM binding z-score read?
Answer: 0.364
